How the values were obtained:
[1] = molecular target: T1, Inhibitor of nuclear factor kappa-B kinase subunit epsilon (Homo sapiens) (UniProt Q14164); settings: at 1 µM;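 note: reported values are averaged percent inhibition figures against human IKKε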
T1 sequence (whole entry): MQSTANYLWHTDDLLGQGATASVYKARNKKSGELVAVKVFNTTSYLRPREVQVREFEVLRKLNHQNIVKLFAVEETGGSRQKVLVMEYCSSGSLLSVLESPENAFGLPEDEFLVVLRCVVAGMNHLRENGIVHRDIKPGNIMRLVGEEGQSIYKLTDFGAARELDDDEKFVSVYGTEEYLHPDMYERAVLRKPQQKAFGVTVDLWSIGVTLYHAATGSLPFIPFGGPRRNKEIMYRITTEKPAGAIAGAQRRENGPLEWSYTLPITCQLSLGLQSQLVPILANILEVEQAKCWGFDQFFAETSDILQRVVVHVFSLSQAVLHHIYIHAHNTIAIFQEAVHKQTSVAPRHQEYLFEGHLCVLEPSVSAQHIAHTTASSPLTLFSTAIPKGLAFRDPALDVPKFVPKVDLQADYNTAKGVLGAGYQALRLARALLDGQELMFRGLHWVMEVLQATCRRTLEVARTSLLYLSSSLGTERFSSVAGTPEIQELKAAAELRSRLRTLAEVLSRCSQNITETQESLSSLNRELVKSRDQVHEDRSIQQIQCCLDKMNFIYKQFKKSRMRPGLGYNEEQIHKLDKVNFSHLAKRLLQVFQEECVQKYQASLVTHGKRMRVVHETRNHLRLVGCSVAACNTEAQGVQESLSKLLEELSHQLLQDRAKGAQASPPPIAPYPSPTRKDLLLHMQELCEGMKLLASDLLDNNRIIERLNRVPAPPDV

[2] = molecular target: T2, Serine/threonine-protein kinase Nek1 (Homo sapiens) (UniProt Q96PY6); settings: at 0.1 µM
T2 sequence (whole entry): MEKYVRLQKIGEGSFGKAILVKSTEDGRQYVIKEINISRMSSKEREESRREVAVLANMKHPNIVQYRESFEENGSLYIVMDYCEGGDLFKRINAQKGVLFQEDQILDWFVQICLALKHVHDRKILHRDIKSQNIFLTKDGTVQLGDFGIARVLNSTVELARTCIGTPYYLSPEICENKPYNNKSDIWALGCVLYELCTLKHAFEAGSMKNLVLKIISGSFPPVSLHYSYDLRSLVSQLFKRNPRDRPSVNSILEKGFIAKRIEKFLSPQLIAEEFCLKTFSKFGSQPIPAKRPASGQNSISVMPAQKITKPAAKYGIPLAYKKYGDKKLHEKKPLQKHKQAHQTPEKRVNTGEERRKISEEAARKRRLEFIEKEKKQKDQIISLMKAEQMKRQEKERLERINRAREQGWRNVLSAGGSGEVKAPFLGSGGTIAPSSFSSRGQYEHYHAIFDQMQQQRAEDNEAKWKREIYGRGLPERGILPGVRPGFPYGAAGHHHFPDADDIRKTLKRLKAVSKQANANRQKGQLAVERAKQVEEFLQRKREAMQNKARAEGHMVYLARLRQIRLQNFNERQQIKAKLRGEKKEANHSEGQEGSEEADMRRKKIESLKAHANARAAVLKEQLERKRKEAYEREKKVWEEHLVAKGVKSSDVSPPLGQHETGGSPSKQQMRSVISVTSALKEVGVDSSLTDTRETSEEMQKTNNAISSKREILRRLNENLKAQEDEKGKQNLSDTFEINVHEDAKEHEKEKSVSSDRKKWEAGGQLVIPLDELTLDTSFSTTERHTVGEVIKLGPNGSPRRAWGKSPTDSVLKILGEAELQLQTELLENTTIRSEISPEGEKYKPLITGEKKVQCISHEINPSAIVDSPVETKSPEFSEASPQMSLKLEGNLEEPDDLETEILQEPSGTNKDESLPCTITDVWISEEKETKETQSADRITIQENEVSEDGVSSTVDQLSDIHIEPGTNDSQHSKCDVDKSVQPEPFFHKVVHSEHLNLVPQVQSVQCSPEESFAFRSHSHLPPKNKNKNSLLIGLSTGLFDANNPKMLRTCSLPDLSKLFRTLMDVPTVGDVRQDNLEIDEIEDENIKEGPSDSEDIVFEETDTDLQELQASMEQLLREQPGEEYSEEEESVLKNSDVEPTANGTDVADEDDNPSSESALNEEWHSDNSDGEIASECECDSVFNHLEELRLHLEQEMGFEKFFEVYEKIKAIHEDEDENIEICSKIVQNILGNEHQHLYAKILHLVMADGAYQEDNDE

[3] = molecular target: T2, Serine/threonine-protein kinase Nek1 (Homo sapiens); settings: at 1 µM
[4] = molecular target: T3, Serine/threonine-protein kinase Nek2 (Homo sapiens) (UniProt P51955); settings: at 0.1 µM
T3 sequence (whole entry): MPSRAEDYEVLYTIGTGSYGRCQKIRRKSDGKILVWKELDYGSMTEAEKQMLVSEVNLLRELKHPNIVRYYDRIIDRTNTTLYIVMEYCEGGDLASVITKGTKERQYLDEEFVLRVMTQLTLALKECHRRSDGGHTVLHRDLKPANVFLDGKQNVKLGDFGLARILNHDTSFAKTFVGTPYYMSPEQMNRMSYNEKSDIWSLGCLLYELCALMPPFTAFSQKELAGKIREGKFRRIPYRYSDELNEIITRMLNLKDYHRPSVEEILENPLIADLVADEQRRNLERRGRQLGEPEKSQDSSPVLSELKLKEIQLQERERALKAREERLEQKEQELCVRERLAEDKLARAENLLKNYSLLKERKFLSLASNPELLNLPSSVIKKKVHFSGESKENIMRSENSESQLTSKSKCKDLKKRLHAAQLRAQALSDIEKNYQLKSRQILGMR

[5] = molecular target: T3, Serine/threonine-protein kinase Nek2 (Homo sapiens); settings: at 1 µM
[6] = molecular target: Serine/threonine-protein kinase Nek6 (Homo sapiens) (UniProt Q9HC98); settings: at 0.1 µM
Sequence of Serine/threonine-protein kinase Nek6 (Homo sapiens) (Q9HC98 whole entry): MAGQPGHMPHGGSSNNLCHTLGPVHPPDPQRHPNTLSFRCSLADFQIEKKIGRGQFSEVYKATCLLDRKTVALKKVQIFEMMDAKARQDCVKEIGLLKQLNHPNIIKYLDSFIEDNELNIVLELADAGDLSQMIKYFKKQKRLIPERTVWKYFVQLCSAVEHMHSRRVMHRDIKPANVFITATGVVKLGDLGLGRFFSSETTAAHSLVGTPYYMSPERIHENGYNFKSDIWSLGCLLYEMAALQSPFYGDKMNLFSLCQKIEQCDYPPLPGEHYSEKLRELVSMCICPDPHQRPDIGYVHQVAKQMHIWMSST

[7] = molecular target: Serine/threonine-protein kinase Nek6 (Homo sapiens) (UniProt Q9HC98); settings: at 1 µM
[8] = molecular target: Serine/threonine-protein kinase Nek7 (Homo sapiens) (UniProt Q8TDX7); settings: at 0.1 µM
Sequence of Serine/threonine-protein kinase Nek7 (Homo sapiens) (Q8TDX7 whole entry, looked up): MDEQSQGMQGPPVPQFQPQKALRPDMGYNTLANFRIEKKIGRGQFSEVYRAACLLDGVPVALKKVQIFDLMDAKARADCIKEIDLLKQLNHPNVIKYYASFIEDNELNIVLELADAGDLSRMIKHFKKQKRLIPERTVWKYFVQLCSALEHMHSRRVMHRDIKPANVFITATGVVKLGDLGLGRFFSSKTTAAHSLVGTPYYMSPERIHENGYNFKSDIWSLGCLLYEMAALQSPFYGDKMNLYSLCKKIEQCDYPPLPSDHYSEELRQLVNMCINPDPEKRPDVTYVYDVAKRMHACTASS

[9] = molecular target: Serine/threonine-protein kinase Nek7 (Homo sapiens) (UniProt Q8TDX7); settings: at 1 µM
[10] = molecular target: T4, Serine/threonine-protein kinase Nek9 (Homo sapiens) (UniProt Q8TD19); settings: at 0.1 µM
T4 sequence (whole entry): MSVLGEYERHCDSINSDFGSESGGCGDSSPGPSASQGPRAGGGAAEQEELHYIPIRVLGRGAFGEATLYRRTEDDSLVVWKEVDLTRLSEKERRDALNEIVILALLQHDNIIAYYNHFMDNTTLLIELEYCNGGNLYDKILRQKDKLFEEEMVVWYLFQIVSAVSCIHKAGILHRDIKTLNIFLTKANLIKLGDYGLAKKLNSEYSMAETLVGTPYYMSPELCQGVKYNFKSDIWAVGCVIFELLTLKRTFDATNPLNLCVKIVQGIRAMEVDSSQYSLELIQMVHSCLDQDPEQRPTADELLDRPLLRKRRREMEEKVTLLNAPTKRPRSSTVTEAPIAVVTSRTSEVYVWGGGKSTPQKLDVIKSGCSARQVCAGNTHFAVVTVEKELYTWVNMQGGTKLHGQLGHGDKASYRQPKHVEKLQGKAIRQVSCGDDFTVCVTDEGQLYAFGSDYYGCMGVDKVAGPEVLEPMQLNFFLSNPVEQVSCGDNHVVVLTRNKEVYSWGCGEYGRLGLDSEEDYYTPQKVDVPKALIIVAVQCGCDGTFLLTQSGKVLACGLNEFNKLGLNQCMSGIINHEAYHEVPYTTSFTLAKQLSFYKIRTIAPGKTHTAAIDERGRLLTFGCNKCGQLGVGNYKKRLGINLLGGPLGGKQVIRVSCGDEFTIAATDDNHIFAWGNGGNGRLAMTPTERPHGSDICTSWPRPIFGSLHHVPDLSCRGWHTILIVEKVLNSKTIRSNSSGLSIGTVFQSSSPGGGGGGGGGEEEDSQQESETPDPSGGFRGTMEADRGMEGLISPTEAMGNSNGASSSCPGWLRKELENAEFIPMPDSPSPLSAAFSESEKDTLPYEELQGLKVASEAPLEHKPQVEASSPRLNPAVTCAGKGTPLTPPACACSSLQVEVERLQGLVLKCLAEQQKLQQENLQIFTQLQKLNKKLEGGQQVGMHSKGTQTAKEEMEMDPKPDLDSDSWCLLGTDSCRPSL

[11] = molecular target: T4, Serine/threonine-protein kinase Nek9 (Homo sapiens); settings: at 1 µM
[12] = molecular target: Serine/threonine-protein kinase PLK1 (Homo sapiens) (UniProt P53350); settings: at 0.1 µM
Sequence of Serine/threonine-protein kinase PLK1 (Homo sapiens) (P53350 whole entry): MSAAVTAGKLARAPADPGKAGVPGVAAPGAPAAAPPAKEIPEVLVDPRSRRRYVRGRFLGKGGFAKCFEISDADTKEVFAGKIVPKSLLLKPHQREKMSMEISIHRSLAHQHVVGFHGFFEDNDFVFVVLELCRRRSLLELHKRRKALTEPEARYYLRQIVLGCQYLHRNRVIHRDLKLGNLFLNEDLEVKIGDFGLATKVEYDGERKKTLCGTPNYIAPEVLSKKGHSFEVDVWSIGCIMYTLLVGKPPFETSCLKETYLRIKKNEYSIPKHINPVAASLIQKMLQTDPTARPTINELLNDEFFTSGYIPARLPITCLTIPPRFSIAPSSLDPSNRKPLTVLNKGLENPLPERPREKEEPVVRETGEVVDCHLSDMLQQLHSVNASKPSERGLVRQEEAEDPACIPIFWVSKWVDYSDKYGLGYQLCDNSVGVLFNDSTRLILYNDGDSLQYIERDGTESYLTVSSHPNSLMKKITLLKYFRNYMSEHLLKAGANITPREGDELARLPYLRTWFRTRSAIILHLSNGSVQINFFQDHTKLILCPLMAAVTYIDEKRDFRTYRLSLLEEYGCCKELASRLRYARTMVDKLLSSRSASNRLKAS

[13] = molecular target: Serine/threonine-protein kinase PLK1 (Homo sapiens) (UniProt P53350); settings: at 1 µM
[14] = molecular target: T5, Dual specificity protein kinase TTK (Homo sapiens) (UniProt P33981); settings: at 0.1 µM
T5 sequence (whole entry): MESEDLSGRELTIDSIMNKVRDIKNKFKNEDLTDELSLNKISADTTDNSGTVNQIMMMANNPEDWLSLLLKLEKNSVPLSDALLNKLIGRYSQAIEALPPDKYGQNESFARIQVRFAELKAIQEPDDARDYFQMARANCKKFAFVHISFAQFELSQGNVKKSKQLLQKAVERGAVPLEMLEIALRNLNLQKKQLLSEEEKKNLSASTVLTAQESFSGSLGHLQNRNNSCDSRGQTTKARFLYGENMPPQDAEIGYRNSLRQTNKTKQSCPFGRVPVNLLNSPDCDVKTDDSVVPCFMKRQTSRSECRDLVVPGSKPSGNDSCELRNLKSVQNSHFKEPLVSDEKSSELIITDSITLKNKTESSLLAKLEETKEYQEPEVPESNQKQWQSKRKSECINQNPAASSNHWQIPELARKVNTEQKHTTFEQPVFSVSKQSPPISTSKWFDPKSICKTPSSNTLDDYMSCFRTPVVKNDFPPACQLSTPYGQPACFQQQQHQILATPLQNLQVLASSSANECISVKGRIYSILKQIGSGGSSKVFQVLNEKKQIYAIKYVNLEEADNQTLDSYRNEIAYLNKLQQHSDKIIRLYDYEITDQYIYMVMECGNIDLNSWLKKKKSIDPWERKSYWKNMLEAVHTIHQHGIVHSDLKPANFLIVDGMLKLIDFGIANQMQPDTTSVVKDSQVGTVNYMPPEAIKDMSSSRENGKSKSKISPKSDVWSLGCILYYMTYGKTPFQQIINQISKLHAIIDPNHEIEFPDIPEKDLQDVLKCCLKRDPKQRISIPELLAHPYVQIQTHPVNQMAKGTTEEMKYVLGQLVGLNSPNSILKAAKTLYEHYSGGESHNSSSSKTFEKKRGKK

[15] = tested on: T6, Receptor-type tyrosine-protein kinase FLT3 (Homo sapiens), P36888 [D835Y]; settings: at 1 µM
T6 sequence (whole entry): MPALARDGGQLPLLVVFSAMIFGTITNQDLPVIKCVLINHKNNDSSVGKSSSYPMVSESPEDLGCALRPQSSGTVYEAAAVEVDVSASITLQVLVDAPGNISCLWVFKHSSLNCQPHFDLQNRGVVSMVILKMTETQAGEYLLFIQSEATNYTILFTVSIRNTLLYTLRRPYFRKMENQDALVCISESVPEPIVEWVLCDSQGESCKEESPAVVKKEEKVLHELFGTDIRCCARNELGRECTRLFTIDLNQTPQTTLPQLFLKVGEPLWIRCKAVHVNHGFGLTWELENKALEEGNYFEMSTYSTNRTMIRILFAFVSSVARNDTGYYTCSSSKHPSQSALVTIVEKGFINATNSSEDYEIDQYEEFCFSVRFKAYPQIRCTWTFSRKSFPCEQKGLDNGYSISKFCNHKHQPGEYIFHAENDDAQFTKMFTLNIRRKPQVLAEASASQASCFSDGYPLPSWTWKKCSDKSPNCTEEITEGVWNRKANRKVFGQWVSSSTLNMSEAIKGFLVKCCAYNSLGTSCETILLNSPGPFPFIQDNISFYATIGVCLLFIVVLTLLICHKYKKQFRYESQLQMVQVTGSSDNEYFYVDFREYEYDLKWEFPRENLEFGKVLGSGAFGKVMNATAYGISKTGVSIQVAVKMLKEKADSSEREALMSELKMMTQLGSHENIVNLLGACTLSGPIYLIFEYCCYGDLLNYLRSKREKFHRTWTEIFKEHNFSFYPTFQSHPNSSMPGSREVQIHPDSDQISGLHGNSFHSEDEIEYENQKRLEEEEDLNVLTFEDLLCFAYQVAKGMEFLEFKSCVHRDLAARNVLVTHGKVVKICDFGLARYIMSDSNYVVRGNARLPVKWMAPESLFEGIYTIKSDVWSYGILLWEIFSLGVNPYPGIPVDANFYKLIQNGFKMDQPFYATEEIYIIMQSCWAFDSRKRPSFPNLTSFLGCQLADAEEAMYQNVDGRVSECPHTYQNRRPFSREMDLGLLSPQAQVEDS

[16] = molecular target: Vascular endothelial growth factor receptor 3 (Homo sapiens) (UniProt P35916); settings: at 0.1 µM
Sequence of Vascular endothelial growth factor receptor 3 (Homo sapiens) (P35916 whole entry): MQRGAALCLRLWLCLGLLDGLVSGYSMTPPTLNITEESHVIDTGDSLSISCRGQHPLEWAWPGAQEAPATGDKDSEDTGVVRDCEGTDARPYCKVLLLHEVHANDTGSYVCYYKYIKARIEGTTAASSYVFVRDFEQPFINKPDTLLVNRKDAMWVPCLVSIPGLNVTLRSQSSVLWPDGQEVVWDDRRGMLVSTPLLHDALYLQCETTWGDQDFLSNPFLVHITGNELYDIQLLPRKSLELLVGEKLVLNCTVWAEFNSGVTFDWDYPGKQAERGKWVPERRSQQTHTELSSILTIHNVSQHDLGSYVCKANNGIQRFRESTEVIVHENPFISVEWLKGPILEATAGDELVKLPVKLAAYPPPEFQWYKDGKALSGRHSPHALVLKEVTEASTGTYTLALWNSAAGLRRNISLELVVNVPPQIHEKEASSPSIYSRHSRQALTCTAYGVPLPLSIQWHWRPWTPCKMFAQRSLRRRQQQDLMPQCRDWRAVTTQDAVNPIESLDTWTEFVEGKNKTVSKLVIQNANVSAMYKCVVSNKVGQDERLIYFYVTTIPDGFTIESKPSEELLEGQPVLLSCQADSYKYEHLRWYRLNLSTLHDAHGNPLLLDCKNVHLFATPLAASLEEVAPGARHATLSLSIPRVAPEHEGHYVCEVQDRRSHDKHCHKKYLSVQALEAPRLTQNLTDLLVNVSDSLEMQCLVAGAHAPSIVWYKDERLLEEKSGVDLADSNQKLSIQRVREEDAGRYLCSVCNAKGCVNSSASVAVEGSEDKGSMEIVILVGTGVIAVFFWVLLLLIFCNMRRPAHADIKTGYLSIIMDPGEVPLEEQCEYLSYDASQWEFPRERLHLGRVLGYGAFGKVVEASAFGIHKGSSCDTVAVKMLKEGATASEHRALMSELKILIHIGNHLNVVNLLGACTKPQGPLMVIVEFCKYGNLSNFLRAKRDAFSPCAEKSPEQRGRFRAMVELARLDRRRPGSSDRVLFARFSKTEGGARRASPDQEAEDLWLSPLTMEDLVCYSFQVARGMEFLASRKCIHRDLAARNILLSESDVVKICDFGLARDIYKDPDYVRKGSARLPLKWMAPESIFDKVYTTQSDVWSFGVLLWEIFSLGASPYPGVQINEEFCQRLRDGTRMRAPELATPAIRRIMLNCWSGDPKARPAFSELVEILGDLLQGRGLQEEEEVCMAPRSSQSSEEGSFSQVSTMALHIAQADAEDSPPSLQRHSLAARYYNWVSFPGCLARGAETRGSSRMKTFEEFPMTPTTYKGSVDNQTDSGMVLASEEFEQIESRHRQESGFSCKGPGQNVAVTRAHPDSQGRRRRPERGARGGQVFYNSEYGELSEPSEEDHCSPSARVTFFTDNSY

[17] = molecular target: Vascular endothelial growth factor receptor 3 (Homo sapiens) (UniProt P35916); settings: at 1 µM
[18] = molecular target: Macrophage colony-stimulating factor 1 receptor (Homo sapiens) (UniProt P07333); settings: at 0.1 µM
Sequence of Macrophage colony-stimulating factor 1 receptor (Homo sapiens) (P07333 whole entry): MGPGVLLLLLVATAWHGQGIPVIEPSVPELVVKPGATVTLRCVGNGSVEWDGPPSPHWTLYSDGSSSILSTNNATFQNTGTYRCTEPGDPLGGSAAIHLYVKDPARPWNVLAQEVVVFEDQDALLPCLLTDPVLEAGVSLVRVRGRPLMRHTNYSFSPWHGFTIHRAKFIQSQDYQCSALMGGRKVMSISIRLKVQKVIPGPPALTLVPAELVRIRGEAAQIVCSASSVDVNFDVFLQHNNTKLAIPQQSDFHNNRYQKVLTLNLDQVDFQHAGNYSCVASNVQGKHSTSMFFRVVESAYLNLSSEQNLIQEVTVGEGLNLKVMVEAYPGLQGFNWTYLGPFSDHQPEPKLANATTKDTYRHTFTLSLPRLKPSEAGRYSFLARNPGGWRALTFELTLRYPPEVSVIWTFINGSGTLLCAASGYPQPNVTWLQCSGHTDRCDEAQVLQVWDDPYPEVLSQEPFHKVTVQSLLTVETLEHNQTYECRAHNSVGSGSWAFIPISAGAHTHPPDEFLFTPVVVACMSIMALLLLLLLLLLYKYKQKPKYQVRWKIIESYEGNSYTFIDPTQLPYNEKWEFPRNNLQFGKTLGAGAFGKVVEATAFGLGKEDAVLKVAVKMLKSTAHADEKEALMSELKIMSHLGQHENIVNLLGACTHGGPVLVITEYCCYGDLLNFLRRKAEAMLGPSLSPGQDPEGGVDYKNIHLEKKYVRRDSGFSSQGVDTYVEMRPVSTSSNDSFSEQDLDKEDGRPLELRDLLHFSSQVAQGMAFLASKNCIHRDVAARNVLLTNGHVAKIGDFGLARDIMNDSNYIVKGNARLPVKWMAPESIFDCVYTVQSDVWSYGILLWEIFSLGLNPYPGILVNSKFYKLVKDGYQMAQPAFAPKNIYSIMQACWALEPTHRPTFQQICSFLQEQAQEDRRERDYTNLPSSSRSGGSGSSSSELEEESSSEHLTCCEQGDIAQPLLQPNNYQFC

[19] = molecular target: Macrophage colony-stimulating factor 1 receptor (Homo sapiens) (UniProt P07333); settings: at 1 µM
[20] = molecular target: Tyrosine-protein kinase Fyn (Homo sapiens) (UniProt P06241); settings: at 0.1 µM
Sequence of Tyrosine-protein kinase Fyn (Homo sapiens) (P06241 2-537 limits assumed): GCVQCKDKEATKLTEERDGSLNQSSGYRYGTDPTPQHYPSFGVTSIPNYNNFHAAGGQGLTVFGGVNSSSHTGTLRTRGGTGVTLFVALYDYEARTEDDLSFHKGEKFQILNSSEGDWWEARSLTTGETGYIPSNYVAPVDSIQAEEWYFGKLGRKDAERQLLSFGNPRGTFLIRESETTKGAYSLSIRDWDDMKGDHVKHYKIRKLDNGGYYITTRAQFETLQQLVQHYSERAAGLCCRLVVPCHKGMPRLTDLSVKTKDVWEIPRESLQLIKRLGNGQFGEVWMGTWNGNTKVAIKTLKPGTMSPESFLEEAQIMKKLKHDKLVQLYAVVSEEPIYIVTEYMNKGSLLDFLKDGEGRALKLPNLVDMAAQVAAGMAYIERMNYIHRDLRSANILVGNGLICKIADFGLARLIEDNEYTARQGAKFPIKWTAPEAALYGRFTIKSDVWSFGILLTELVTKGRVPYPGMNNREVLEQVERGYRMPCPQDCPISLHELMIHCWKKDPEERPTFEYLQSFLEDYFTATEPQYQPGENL

| Structure (SMILES) | inhibition [1] | inhibition [2] | inhibition [3] | inhibition [4] | inhibition [5] | inhibition [6] | inhibition [7] | inhibition [8] | inhibition [9] | inhibition [10] | inhibition [11] | inhibition [12] | inhibition [13] | inhibition [14] | inhibition [15] | inhibition [16] | inhibition [17] | inhibition [18] | inhibition [19] | inhibition [20] |
| --- | --- | --- | --- | --- | --- | --- | --- | --- | --- | --- | --- | --- | --- | --- | --- | --- | --- | --- | --- | --- |
| FC(F)(F)CNc1nccc(-c2cnn3ncccc23)n1 | 0.44% | 2.31% | 0.95% | 3.06% | 2.24% | 0.83% | 0.6% | -1.64% | 1.79% | 4.65% | 0.64% | 0.06% | 0.65% | 3.92% | 6% | 2.05% | 2.12% | -4.71% | 3.68% | 0.85% |
| c1cnn2ncc(-c3ccnc(NCCCN4CCOCC4)n3)c2c1 | 13.4% | 1.91% | 0.27% | 4.15% | 4.3% | 0.45% | 2.66% | 5.96% | 1.47% | 14.8% | 9.51% | 4.18% | 3.55% | 9.47% | 1.99% | 0.01% | 0.07% | -0.33% | 5.17% | 2.47% |
